Assay results: article PMC5540273 (PLoS ONE, 2017)

Tested on: TNNI3K
Details: concentration: 1 μM, replicates: in singlicate; n = 1
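Further: KINOMEscan kinase panel screen.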

| SMILES | %Inh [%] |
| --- | --- |
| Cn1cc(-c2ccc3c(c2)CCN3C(=O)Cc2cccc(Cl)c2)c2c(N)ncnc21 [GSK2606590] | 0 |
| COc1ccc(-c2coc3ccc(-c4nnc(SCc5ccc(OC)c(C(F)(F)F)c5)o4)cc23)cc1 | 0 |
| CCS(=O)(=O)c1ccc(OC)c(Nc2nccc(-c3c(-c4cccc(NC(=O)c5c(F)cccc5F)c4)nn4ncccc34)n2)c1 [GSK326180] | 15 |
| O=C(Nc1cccc(-c2nn3ccccc3c2-c2ccnc(Nc3cccc(C(F)(F)F)c3)n2)c1)c1c(F)cccc1F [GSK292658] | 0 |
| NCCCC(NC(=O)c1cc(Br)c(-c2ccnc3[nH]ccc23)s1)c1ccccc1.O=C(O)C(F)(F)F.O=C(O)C(F)(F)F (stereo not shown) [GSK1287544] | 0 |
| CC(=O)Nc1nc2cnc(Nc3cc(NC(=O)c4cccc(C5(C#N)CC5)c4Cl)ccc3C)nc2s1 | 18 |
| COc1ccc(CNC(=O)NC2CCN(c3ccnc(Nc4ccc(F)cc4)n3)CC2)cc1 [GSK1379788] | 0 |
| Clc1ccc(-c2nn3ncccc3c2-c2ccnc(Nc3ccc4c(c3)OCCO4)n2)cc1 [GW829116] | 0 |
| CC(C)(C)c1ccc2nccc(Nc3cccc(O)c3)c2c1 [GW856795] | 0 |
| COc1cc(Nc2nccc(N3CCC(NC(=O)Nc4cccc(C(C)=O)c4)C3)n2)cc(OC)c1OC (stereo not shown) [GSK1379753] | 9 |
| COc1cc(Nc2nccc(-c3c(-c4cccc(NC(=O)c5c(F)cccc5F)c4)nn4ccccc34)n2)cc(OC)c1OC [GSK323521] | 3 |
| COc1cccc(NC(=O)NC2CCN(c3ccnc(Nc4cc(OC)c(OC)c(OC)c4)n3)C2)c1 (stereo not shown) [GSK1379763] | 0 |
| O=C(O)C(F)(F)F.O=C(O)C(F)(F)F.O=c1[nH]ccc2nc(N[C@@H]3CCCNC3)nc(Nc3ccc(S(=O)(=O)N4CCOCC4)cc3)c12 [GSK2177277] | 15 |
| CCCCc1nn2ncccc2c1-c1ccnc(Nc2ccc(N3CCN(C)CC3)cc2)n1 [GW684941] | 41 |
| CN(c1ccc(NC(=O)Nc2cc(C(F)(F)F)ccc2F)cc1)c1ccnc(Nc2ccc(S(N)(=O)=O)cc2)n1 [GW809893] | 93.3 |
| Nc1ncc(-c2cccnc2)c2scc(-c3ccc4c(c3)CCN4C(=O)Cc3ccccc3)c12 [GSK683281] | 20 |
| Cc1ccc(C(=O)Nc2ccc(Nc3ccnc4cc(-c5nccs5)ccc34)cc2O)cc1.Cl [GW494702] | 6 |
| COc1cc(Nc2nccc(N3CCC(NC(=O)c4cc5ccccc5s4)C3)n2)cc(OC)c1OC (stereo not shown) [GSK1379760] | 0 |
| O=C(Nc1cccc(-c2nn3ccccc3c2-c2ccnc(Nc3cccc(F)c3)n2)c1)c1c(F)ccc(F)c1Cl [GSK357952] | 0 |

| SMILES | %Inh [%] |
| --- | --- |
| CN(C)Cc1ccc(-c2ccc3c(Nc4ccc(Oc5ccccn5)cc4)ccnc3c2)o1 [GW567148] | 0 |
| CNC(=O)c1ccccc1Nc1nc(Nc2ccc(N3CCOCC3)cc2)ncc1Cl.Cl [GSK1576028] | 50 |
| Cl.Cl.NCC(NC(=O)c1cc(-c2ccccc2)c(-c2ccnc3[nH]ccc23)s1)c1ccccc1 (stereo not shown) [GSK1321561] | 18 |
| COc1ccc(Nc2nccc(N3CCC(NC(=O)Nc4cccc(OC)c4)C3)n2)cc1 (stereo not shown) [GSK1379742] | 0 |
| COC(=O)Nc1nc2cc(Oc3ccc(NC(=O)Nc4cc(C(F)(F)F)ccc4F)cn3)ccc2[nH]1.Cl.Cl [GW681170] | 92.9 |
| O=C(Nc1n[nH]c2cc(-c3ccoc3)ccc12)C1CC1 [SB-738481] | 0 |
| CSc1cccc2c(-c3ccncn3)c(-c3ccc(F)cc3)nn12 [GW514786] | 6 |
| c1ccc(Oc2ccc(Nc3ccnc4cc(-c5ccc(CNCCN6CCOCC6)o5)ccc34)cc2)nc1 [GW567145] | 0 |
| Nc1ncnc2c1nc(-c1ccccc1)n2-c1ccccc1 [SKF-97293] | 0 |
| Cl.c1ccc(-c2ccc3c(Nc4ccc5[nH]ccc5c4)ccnc3c2)nc1 [GW440138] | 0 |
| Cl.NC(=O)c1cccc(Nc2nccc(Nc3ccc(Oc4c(Cl)cccc4Cl)c(Cl)c3)n2)c1 [GW659009] | 0 |
| Cc1occc1-c1ncc(OC[C@@H](N)Cc2c[nH]c3ccccc23)cc1-c1ccc2[nH]nc(C)c2c1.O=C(O)C(F)(F)F [GSK682037] | 5 |
| Cc1ccc(C(=O)N2CC[C@@H](O)C2)cc1-n1c(C)cc(OCc2ccc(F)cc2F)c(Br)c1=O | 0 |
| Oc1cc(Nc2ccnc3cc(I)ccc23)ccc1F [GW552771] | 2 |
| c1ccc(-c2n[nH]cc2Nc2ccnc3ccccc23)nc1 [GW694077] | 0 |
| CC(C)c1nc(-c2cccc(NS(=O)(=O)c3c(F)cccc3F)c2F)c(-c2ccnc(Nc3ccc(N4CCOCC4)nc3)n2)s1 [GSK2008607] | 92.7 |
| Cn1cc(-c2[nH]c3cc(NC(=O)[C@H](N)C4CCCCC4)cc4c3c2C=NNC4=O)cn1 | 54 |
| C[C@@H](Oc1cc(-n2cnc3cc(-c4ccnc(NCCS(C)(=O)=O)c4)ccc32)sc1C(N)=O)c1ccccc1Cl [GSK907232] | 31 |
